# RecA splice inh = Mtb RecA intein splicing inhibitors, primary screen, biochemical, fluorescence, HTS. Protein RecA (Mycobacterium tuberculosis (strain ATCC 25618 / H37Rv)), P9WHJ3. cell-free RecA intein splicing. inhibition, % (no concentration beside the values). hit rate 0.75% among 290,000; in the data active means inhibition above about 30%;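 further: 0% = vehicle wells and 100% = reference inhibitor control wells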
# Target sequence (P9WHJ3 whole entry, looked up, canonical isoform): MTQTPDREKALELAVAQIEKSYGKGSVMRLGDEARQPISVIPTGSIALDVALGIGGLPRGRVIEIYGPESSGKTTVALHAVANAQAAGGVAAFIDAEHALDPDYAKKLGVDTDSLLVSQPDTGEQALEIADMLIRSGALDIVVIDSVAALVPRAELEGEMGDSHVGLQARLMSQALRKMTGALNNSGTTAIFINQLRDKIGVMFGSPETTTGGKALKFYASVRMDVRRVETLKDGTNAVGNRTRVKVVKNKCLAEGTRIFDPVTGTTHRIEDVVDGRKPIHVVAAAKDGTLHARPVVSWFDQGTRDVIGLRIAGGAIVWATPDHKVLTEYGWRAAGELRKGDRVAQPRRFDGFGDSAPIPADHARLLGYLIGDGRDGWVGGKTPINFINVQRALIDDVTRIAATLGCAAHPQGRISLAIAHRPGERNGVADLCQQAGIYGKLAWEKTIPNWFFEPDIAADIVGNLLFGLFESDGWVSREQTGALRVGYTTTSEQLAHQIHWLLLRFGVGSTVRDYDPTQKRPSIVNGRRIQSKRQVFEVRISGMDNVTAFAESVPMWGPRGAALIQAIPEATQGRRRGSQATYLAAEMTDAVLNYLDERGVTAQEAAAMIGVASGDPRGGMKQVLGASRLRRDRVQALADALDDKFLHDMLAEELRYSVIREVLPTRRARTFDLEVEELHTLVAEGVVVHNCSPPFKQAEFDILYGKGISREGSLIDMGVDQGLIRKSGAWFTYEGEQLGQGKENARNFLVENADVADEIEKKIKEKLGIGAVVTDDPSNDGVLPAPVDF
# GDH-TPI counter-1 = GDH-TPI coupling enzyme inhibitors, primary screen, artefact control for M. tuberculosis FBA inhibitor project, biochemical, absorbance, full deck. hit rate 1.2% among 360,000. inhibition, % at 4.8 µM. GDH-TPI coupled enzyme counterscreen, NADH absorbance; in the data active means inhibition above about 30%;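 further: 0% = DMSO wells and 100% = wells lacking the enzyme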
# FBA Mtb inh = Mtb FBA enzyme inhibitors, primary screen, biochemical, fluorescence, strain H37Rv; Fructose-bisphosphate aldolase (Mycobacterium tuberculosis (strain ATCC 25618 / H37Rv)), …; purified M. tuberculosis FBA, fluorescence read-out; inhibition, % at 1 µM; hit rate 2.3% among 360,000; AID 588726, 2011;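 further: 0% = vehicle and 100% = reference inhibitor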
# CCHF vOTU inh = CCHFV vOTU protease inhibitors, primary screen, biochemical, Pep-AMC substrate, fluorescence; inhibition, % at 11.5 µM; hit rate 0.55% among 370,000; Crimean-Congo hemorrhagic fever virus L polyprotein viral ovarian tumor (vOTU) protease …; in the data active means inhibition above about 30%; further: 0% = vehicle wells with enzyme and 100% = no enzyme wells
# Mtb FBA confirm = M. tuberculosis aldolase blockers, biochemical, fluorescence, strain H37Rv, confirmation. shares compounds with FBA Mtb inh. hit rate 78% among 5,600. purified M. tuberculosis FBA, fluorescence read-out. inhibition, % at 1 µM. AID 651616, 2012;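 further: 0% = vehicle wells and 100% = reference inhibitor wells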
# GDH-TPI counter-2 = GDH-TPI coupling enzyme inhibitors, artefact control for M. tuberculosis FBA inhibitor project, biochemical, fluorescence, high throughput. hit rate 81% among 5,600. GDH-TPI coupled enzyme counterscreen. shares compounds with FBA Mtb inh. inhibition, % at 1 µM; in the data active means inhibition above about 10%
# Starred values were filed as active, the others as inactive; x = no result given; + = active, no number. Most compounds without a hit are left out; they make up all but 4.2% or so of the library. Unless noted, no stated cut-off is given here; in the data, active means inhibition above about 27%; inactive means the rest.
SMILES,RecA splice inh,GDH-TPI counter-1,FBA Mtb inh,CCHF vOTU inh,Mtb FBA confirm,GDH-TPI counter-2
Cc1cccc(NC(=O)CN(C)C(=O)C2CCCC2)c1C,x,8,2,6,x,x
COc1ccccc1-c1nc(C#N)c(N2CCc3ccccc3C2)o1,-2,14,106*,-57,-5,-5
COc1ccc(S(=O)(=O)NCCc2cn3nc(C)c(C)nc3n2)cc1F,-166,9,61*,-64,+,149*
O=C1CC(O)(C(F)F)Oc2ccc3ccccc3c21 (stereo not given),-1,6,44*,-33,31*,22*
COc1cccc2sc3ccc(NCc4ccc5c(c4)OCO5)cc3c(=O)c12,5,13,2,10,x,x
CSc1nnc(-c2ccc(S(=O)(=O)N3CCCC3)cc2)n1C,-3,2,47*,-6,92*,71*
CCOc1c2ccc(C(=O)NCc3ccc(C)cc3)cc2nn1CCOC,-2,0,44*,-44,142*,117*
CN(C)c1ccc(-c2ccnc3c2CC(C)(C(=O)NCc2ccccc2)O3)cc1 (stereo not given),x,15,49*,-6,-5,-4
COC(=O)[C@H](CC(C)C)N1Cc2nnn(Cc3ccccc3)c2-c2cc(F)ccc2S1(=O)=O,x,x,x,2,x,x
CCCn1c(SCC(=O)N2c3ccccc3CC2C)n[nH]c1=O (stereo not given),x,-3,3,-2,x,x
C[C@H](NC(=O)c1ccco1)C(=O)OCC(=O)N1CC(=O)Nc2ccccc21,x,7,-2,-3,x,x
O=C(Nc1ccc(S(=O)(=O)Nc2nccs2)cc1)c1nn(-c2ccc(F)cc2)ccc1=O,2,27,-5,23,x,x
COC(=O)[C@]12C[C@H](CC(=O)NCCCN3CCCC3=O)C(=O)N(Cc3ccc(Cl)cc3Cl)C1=C[C@H](C(C)(C)C)O[C@@H]2C,x,x,x,15,x,x
CCS(=O)(=O)Nc1ccc(C2=NN(S(C)(=O)=O)C(c3cccs3)C2)cc1 (stereo not given),-1,0,93*,-32,57*,45*
CCOc1ccccc1-c1nc(C(N)=O)c2[nH]c(=O)n(-c3ccccc3)c2n1,-2,19,4,-4,x,x
CC(=O)c1cn(CC(=O)Nc2ccccc2F)c2ccccc12,x,-1,1,-9,x,x
C[C@H](CO)N1C[C@H](C)[C@H](CN(C)C(=O)c2ccccc2F)Oc2ncc(Br)cc2C1=O,x,10,-2,7,x,x
COc1ccc(S(=O)(=O)Nc2ccc3c(c2)C(=O)N([C@H](C)CO)C[C@H](C)[C@@H](CN(C)S(=O)(=O)c2ccc(F)cc2)O3)cc1,x,1,2,2,x,x
O=C(CSc1nnc(-c2ccco2)n1-c1ccc(Cl)cc1)Nc1ccc(S(=O)(=O)Nc2nccs2)cc1,x,x,x,19,x,x
CC(Oc1ccc(Cl)cc1)c1ccc(C#N)c(=O)[nH]1 (stereo not given),-1,22,34*,-13,123*,97*
COC(=O)[C@]1(C)N[C@H](CN(C)C(=O)c2ccc(C)cc2)[C@@H]2C(=O)N(C)C(=O)[C@@H]21,x,7,0,2,x,x
O=C(Oc1ccc2ccc(=O)oc2c1)N1CCOCC1,-3,10,12,-1,x,x
O=C(NCCS(=O)(=O)N1CCCCCC1)c1ccccc1,0,-6,-1,7,x,x
CC(C)CC(=O)Nc1ccc(-c2nc3ccccc3c(=O)o2)cc1,0,7,1,10,x,x
Cc1c(C)c2ccc(OCC(=O)NCCN3CCOCC3)cc2oc1=O,0,6,97*,-11,-6,-3
SMILES,RecA splice inh,GDH-TPI counter-1,FBA Mtb inh,CCHF vOTU inh,Mtb FBA confirm,GDH-TPI counter-2
COc1ccccc1-c1cc2nc(-c3ccccc3)cc(N3CCN(C(=O)c4ccco4)CC3)n2n1,x,6,48*,-48,54*,43*
Cc1ccccc1C(=O)NC1CCCCN(Cc2cccc(Cl)c2)C1=O (stereo not given),x,x,x,1,x,x
CCOC(=O)c1nnn(-c2ccccc2C#N)c1C,-2,-6,-1,12,x,x
C=CC[C@@H]1NN2C(=O)[C@@H](CCc3ccccc3)[C@@H]3c4ccccc4C=NN3[C@@H]2c2ccccc21,x,x,x,6,x,x
O=c1[nH]c2cc(Br)c(Br)nc2[nH]1,x,x,x,-6,x,x
Clc1ccc(-c2nnc(N3CCOCC3)o2)cc1,-1,-5,40*,-5,92*,56*
O=c1c2ccccc2nc2c3ccccc3c(NCc3ccccn3)nn12,-7,2,79*,-26,+,180*
CCCCN(C)CCNC(=O)c1c[nH]c2ccc(S(=O)(=O)N(CC)CC)cc2c1=O,0,21,29*,-1,51*,52*
CC(=O)c1cnc2nc(SCc3cccc(C)c3)nn2c1C,-11,9,-1,5,x,x
CCN(CC)CCNc1cc(C)c(C#N)c2nc3ccccc3n12,-193,13,86*,-140,24,16*
CCCC(=O)Nc1ccc2oc(-c3cncc(Br)c3)nc2c1,-4,0,40*,8,172*,132*
Nc1ncnc2c(C3OC(CO)C(O)C3O)scc12 (stereo not given),x,10,74*,-75,180*,119*
OCCNc1c2ccccc2nc2ccccc12,-62,-4,60*,-57,62*,34*
N#Cc1c(-c2ccc(F)cc2)c2c([nH]c1=O)-c1ccccc1OC2,-36,-8,105*,-194,+,+
CCOC(=O)c1c(C)[n+](-c2ccc(C)cc2)c(CC)c2cc(OC)c(OC)cc12,-2,11,41*,-41,82*,57*
CCCc1cc(=O)oc2cc(C)cc(OC(C)C(=O)NCC3CCC(C(=O)O)CC3)c12 (stereo not given),x,-5,69*,-27,70*,46*
O=C(CSc1nnc(-c2ccncc2)n1-c1ccccc1)Nc1cccc2ccccc12,x,x,x,7,x,x
CCOC(=O)NN1C(=O)c2ccccc2NC1c1cccs1 (stereo not given),-3,15,31*,-61,82*,70*
COc1ccc(CCNc2cc(C)nc3c(-c4ccc(Cl)cc4)cnn23)cc1OC,10,5,34*,-23,42*,34*
CC(=O)Nc1ccc2c(c1)C(=O)N(C)[C@H]1CC[C@H](CC(=O)NCc3ccc(F)cc3)O[C@@H]1CO2,x,x,x,6,x,x
Cc1ccc(C)c(N(C(=O)c2csnn2)C(C(=O)NC2CCCCC2)c2ccccn2)c1 (stereo not given),-1,-9,-1,0,x,x
CCOC(=O)c1cc2c(=O)n3cccc(C)c3nc2n(CC2CCCO2)c1=NC(C)=O (stereo not given),-1,6,79*,-70,90*,68*
CC(C)c1cc(=O)oc2c3c4c(cc12)CCCN4CCC3,-66,3,39*,-120,98*,86*
Cc1ccc(S(=O)(=O)NN=Cc2c(O)ccc3ccccc23)cc1,x,21,1,25,x,x
CN1OC[C@@H]2CN(S(=O)(=O)c3ccccc3)[C@H](c3ccccc3Br)C[C@@H]21,x,x,3,10,x,x

# Screens from PubChem BioAssay.
